Consider 31 compounds from ChEMBL document CHEMBL1961873, “Compounds: GSK PKIS; Assays: Nanosyn kinase panel” (2012).

Several values for one entry are separate records, joined by “and”; a condition that tells them apart may be missing. Equal values may be shown once.

Chain of Tyrosine-protein kinase Fer (Homo sapiens) (P16591 whole entry, looked up): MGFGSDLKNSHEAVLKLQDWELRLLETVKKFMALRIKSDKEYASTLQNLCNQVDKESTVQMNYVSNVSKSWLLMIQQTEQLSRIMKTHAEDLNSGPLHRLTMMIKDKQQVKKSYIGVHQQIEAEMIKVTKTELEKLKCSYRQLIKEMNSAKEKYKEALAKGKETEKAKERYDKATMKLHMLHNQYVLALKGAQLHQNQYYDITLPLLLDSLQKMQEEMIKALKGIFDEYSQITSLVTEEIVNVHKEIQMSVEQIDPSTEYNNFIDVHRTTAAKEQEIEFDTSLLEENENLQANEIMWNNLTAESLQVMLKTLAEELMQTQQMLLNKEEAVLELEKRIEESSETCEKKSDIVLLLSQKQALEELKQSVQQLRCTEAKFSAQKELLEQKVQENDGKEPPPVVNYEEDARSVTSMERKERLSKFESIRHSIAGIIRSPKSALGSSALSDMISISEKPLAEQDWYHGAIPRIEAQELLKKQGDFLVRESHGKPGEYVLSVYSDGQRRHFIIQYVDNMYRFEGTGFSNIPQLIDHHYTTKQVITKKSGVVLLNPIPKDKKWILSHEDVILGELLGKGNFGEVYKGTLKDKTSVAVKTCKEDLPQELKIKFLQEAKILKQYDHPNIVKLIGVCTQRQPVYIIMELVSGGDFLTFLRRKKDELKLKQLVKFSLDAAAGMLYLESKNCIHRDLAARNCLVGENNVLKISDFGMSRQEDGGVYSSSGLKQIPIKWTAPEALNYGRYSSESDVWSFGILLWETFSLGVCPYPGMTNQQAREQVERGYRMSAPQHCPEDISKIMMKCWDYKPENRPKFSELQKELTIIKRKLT

The first test concerns the target Tyrosine-protein kinase Fer (Homo sapiens) (UniProt P16591). The following applies: at 1 µM.
Usually inhibition stands for the drop in the measured response relative to a control, in per cent. Consider `NS(=O)(=O)c1ccc(N/N=C2\C(=O)Nc3ccc(C(=O)NCc4ccncc4)cc32)cc1`, for which the inhibition came out at 5.14%.

Take `Nc1nccc(-c2c(-c3ccc(F)cc3)ncn2C2CCNCC2)n1`: the inhibition is -1.75% and 3.19%.

On to `CCOc1ccc2c(-c3ccnc(Nc4cc(OC)cc(C(F)(F)F)c4)n3)cnn2n1`, for which the inhibition stood at 8.05%.

Regarding `CS(=O)(=O)CCNCc1ccc(-c2ccc3ncnc(Nc4ccc(OCc5cccc(C(F)(F)F)c5)cc4)c3c2)o1`, the inhibition is 0.74%.

On to `Fc1ccc(Nc2nccc(-c3c(-c4ccc(C(F)(F)F)cc4)nn4ncccc34)n2)cc1F`, for which the inhibition amounted to 4.28%.

As to `COc1cccc(-n2ncc3c(N/N=C/c4ccc(C(=O)NCCN(C)C)cc4)ncnc32)c1`, the inhibition was determined as 1.12%.

In the case of `CCn1c(-c2nonc2N)nc2cncc(C(=O)NCCNC)c21`, the inhibition was found to be 3.14%.

As to `COc1cc(Nc2ncc(-c3ccccc3)o2)cc(OC)c1`, the inhibition was determined as 3.14%.

For the compound `O=C1Nc2ccccc2/C1=C1\CCc2cc(O)ccc21`, the inhibition came to 22.1%.

Take `CS(=O)(=O)CCNCc1ccc(-c2ccc3ncnc(Nc4ccc(OCc5ccccc5)cc4)c3c2)o1`: the inhibition is 0.38%.

For the compound `FC(F)(F)CNc1nccc(-c2cnn3ncccc23)n1`, the inhibition was determined as 0.92%.

In the case of `Cc1c2ccc(N(C)c3ccnc(Nc4cccc(S(N)(=O)=O)c4)n3)cc2nn1C`, the inhibition came to 74.1%.

Take `CN1CCC(n2cnc(-c3ccc(F)cc3)c2-c2ccnc(NCCO)n2)CC1`: the inhibition turned out to be 7.14%.

Consider `NS(=O)(=O)c1cccc(N/C=C2\C(=O)Nc3ccccc32)c1`, for which the inhibition came out at 6.18%.

On to `CNC(=O)c1ncccc1Nc1nc(Nc2cc3c(cc2OC)CCCN3C(=O)CN(C)C)nc2[nH]ccc12`, for which the inhibition is 80.1%.

In the case of `COc1c(C(N)=O)cc(-c2ccc(Cl)cc2)cc1-c1ccc(S(N)(=O)=O)cc1`, the inhibition stood at 5.66%.

Consider `COc1ccccc1-c1cc(/C=C2\C(=O)Nc3ncc(Br)cc32)cc(Br)c1O`, for which the inhibition amounted to 9.31%.

Regarding `COc1cc2c(cc1Nc1nc(Nc3cccc(F)c3C(N)=O)c3cc[nH]c3n1)N(C(=O)CN1CCN(C(C)C)CC1)CC2`, the inhibition was determined as 53.2%.

As for `COc1ccc(-c2nn3ncccc3c2-c2ccnc(Nc3ccc(F)c(F)c3)n2)cc1`, the inhibition was 7.64%.

With `Cc1cc(O)cc(C)c1/C=C/c1cncc(C(N)=O)c1`, the inhibition stood at 1.87%.

As to `Cc1nnc(-c2cccc(-c3ccc(C(=O)NCC4CC4)cc3)c2)o1`, the inhibition is 3.05%.

`O=C(O[C@H]1CN[C@H](C#Cc2cc3ncnc(Nc4ccc5c(cnn5Cc5ccccc5)c4)c3s2)C1)N1CCOCC1`: the inhibition was determined as 0.92%.

With `CC(C)c1ccc(-c2cc(-c3c[nH]nc3-c3ccccn3)ccn2)cc1`, the inhibition is 2.58%.

For `COC(=O)Nc1nc2ccc(Oc3ccc(NC(=O)Nc4cc(C(F)(F)F)ccc4F)cc3)cc2s1`, the inhibition came to 6.3%.

In the case of `CC1=C(C(=O)Nc2ccc3[nH]ncc3c2)C(c2ccc(F)cc2)N=C(c2ccc(C(F)(F)F)nc2)N1` (configuration not stated), the inhibition came out at 2.23%.

As for `Cc1cc(O)cc(C)c1/C=C/c1cncc(C(=O)OC(C)(C)C)c1`, the inhibition was determined as 3.02%.

Consider `COC(=O)Nc1nc2cc(Oc3ccc(NC(=O)Nc4ccccc4)cc3)ccc2[nH]1`, for which the inhibition came out at 3.19%.

Turning to `CC1(C)CC(n2cnc(-c3ccc(F)cc3)c2-c2ccnc(N)n2)CC(C)(C)N1`, the inhibition is 0.17%.

For the compound `COc1cc(N2CCN(C(C)C)CC2)ccc1Nc1nc(Nc2cccc3ncccc23)c2cc[nH]c2n1`, the inhibition came out at 44.4%.

For `c1ccc(-c2n[nH]cc2-c2ccnc(-c3ccc(OCCn4ccnc4)cc3)c2)nc1`, the inhibition turned out to be 1.84%.

As to `Nc1ncnc2occ(-c3ccc(NC(=O)Nc4cc(C(F)(F)F)ccc4F)cc3)c12`, the inhibition is 29.4% and 17.7%.

The next test deals with Tyrosine-protein kinase Fes/Fps (Homo sapiens) (UniProt P07332). The following applies: at 0.1 µM.
Chain of Tyrosine-protein kinase Fes/Fps (Homo sapiens) (P07332 whole entry): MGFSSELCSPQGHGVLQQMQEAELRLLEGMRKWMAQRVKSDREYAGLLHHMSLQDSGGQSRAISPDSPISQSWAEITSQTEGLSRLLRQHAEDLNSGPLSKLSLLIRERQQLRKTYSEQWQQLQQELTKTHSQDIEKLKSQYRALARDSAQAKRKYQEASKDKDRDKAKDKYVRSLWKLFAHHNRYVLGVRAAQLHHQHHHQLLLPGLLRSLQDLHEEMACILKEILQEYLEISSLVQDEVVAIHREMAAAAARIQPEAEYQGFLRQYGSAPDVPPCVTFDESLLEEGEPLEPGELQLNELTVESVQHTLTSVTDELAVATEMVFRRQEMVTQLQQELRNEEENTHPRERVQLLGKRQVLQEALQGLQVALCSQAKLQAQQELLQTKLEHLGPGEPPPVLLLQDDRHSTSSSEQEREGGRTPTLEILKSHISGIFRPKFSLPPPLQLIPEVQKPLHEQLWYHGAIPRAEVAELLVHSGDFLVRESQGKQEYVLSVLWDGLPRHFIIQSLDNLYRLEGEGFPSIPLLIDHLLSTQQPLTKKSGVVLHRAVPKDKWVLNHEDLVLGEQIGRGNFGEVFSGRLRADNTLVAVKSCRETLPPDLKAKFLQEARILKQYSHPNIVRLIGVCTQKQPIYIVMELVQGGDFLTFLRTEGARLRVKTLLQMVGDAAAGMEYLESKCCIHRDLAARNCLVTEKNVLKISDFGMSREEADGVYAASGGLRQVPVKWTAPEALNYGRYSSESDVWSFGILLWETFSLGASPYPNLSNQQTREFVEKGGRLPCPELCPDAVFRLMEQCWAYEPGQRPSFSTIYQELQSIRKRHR
`NS(=O)(=O)c1ccc(N/N=C2\C(=O)Nc3ccc(C(=O)NCc4ccncc4)cc32)cc1`: the inhibition turned out to be 2.4%.

Take `Nc1nccc(-c2c(-c3ccc(F)cc3)ncn2C2CCNCC2)n1`: the inhibition was -3.81% and -0.12%.

As to `CCOc1ccc2c(-c3ccnc(Nc4cc(OC)cc(C(F)(F)F)c4)n3)cnn2n1`, the inhibition came out at 0.16%.

For `CS(=O)(=O)CCNCc1ccc(-c2ccc3ncnc(Nc4ccc(OCc5cccc(C(F)(F)F)c5)cc4)c3c2)o1`, the inhibition was determined as 3.52%.

Consider `Fc1ccc(Nc2nccc(-c3c(-c4ccc(C(F)(F)F)cc4)nn4ncccc34)n2)cc1F`, for which the inhibition was determined as 3.21%.

Turning to `COc1cccc(-n2ncc3c(N/N=C/c4ccc(C(=O)NCCN(C)C)cc4)ncnc32)c1`, the inhibition was 1.87%.

On to `CCn1c(-c2nonc2N)nc2cncc(C(=O)NCCNC)c21`, for which the inhibition was determined as 4.48%.

As to `COc1cc(Nc2ncc(-c3ccccc3)o2)cc(OC)c1`, the inhibition is 3.89%.

In the case of `O=C1Nc2ccccc2/C1=C1\CCc2cc(O)ccc21`, the inhibition was 4.19%.

As for `CS(=O)(=O)CCNCc1ccc(-c2ccc3ncnc(Nc4ccc(OCc5ccccc5)cc4)c3c2)o1`, the inhibition came to 3.93%.

For `FC(F)(F)CNc1nccc(-c2cnn3ncccc23)n1`, the inhibition was determined as 2.11%.

As to `Cc1c2ccc(N(C)c3ccnc(Nc4cccc(S(N)(=O)=O)c4)n3)cc2nn1C`, the inhibition is 15.2%.

Take `CN1CCC(n2cnc(-c3ccc(F)cc3)c2-c2ccnc(NCCO)n2)CC1`: the inhibition is 2.72%.

As for `NS(=O)(=O)c1cccc(N/C=C2\C(=O)Nc3ccccc32)c1`, the inhibition was 3.03%.

For the compound `CNC(=O)c1ncccc1Nc1nc(Nc2cc3c(cc2OC)CCCN3C(=O)CN(C)C)nc2[nH]ccc12`, the inhibition was determined as 44.3%.

For the compound `COc1c(C(N)=O)cc(-c2ccc(Cl)cc2)cc1-c1ccc(S(N)(=O)=O)cc1`, the inhibition is 3.78%.

As to `COc1ccccc1-c1cc(/C=C2\C(=O)Nc3ncc(Br)cc32)cc(Br)c1O`, the inhibition is 3.24%.

With `COc1cc2c(cc1Nc1nc(Nc3cccc(F)c3C(N)=O)c3cc[nH]c3n1)N(C(=O)CN1CCN(C(C)C)CC1)CC2`, the inhibition stood at 14%.

`COc1ccc(-c2nn3ncccc3c2-c2ccnc(Nc3ccc(F)c(F)c3)n2)cc1`: the inhibition is 2.66%.

For `Cc1cc(O)cc(C)c1/C=C/c1cncc(C(N)=O)c1`, the inhibition is 1.69%.

Take `Cc1nnc(-c2cccc(-c3ccc(C(=O)NCC4CC4)cc3)c2)o1`: the inhibition was 4.04%.

As for `O=C(O[C@H]1CN[C@H](C#Cc2cc3ncnc(Nc4ccc5c(cnn5Cc5ccccc5)c4)c3s2)C1)N1CCOCC1`, the inhibition was -0.09%.

Take `CC(C)c1ccc(-c2cc(-c3c[nH]nc3-c3ccccn3)ccn2)cc1`: the inhibition is 0.8%.

As to `COC(=O)Nc1nc2ccc(Oc3ccc(NC(=O)Nc4cc(C(F)(F)F)ccc4F)cc3)cc2s1`, the inhibition was 0.15%.

As for `CC1=C(C(=O)Nc2ccc3[nH]ncc3c2)C(c2ccc(F)cc2)N=C(c2ccc(C(F)(F)F)nc2)N1` (configuration not stated), the inhibition is 1.4%.

For the compound `Cc1cc(O)cc(C)c1/C=C/c1cncc(C(=O)OC(C)(C)C)c1`, the inhibition worked out at 1.48%.

For the compound `COC(=O)Nc1nc2cc(Oc3ccc(NC(=O)Nc4ccccc4)cc3)ccc2[nH]1`, the inhibition was 1.46%.

Regarding `CC1(C)CC(n2cnc(-c3ccc(F)cc3)c2-c2ccnc(N)n2)CC(C)(C)N1`, the inhibition was -0.11%.

As for `COc1cc(N2CCN(C(C)C)CC2)ccc1Nc1nc(Nc2cccc3ncccc23)c2cc[nH]c2n1`, the inhibition worked out at 0.44%.

Regarding `c1ccc(-c2n[nH]cc2-c2ccnc(-c3ccc(OCCn4ccnc4)cc3)c2)nc1`, the inhibition was -0.05%.

As for `Nc1ncnc2occ(-c3ccc(NC(=O)Nc4cc(C(F)(F)F)ccc4F)cc3)c12`, the inhibition was 1.99% and -1.17%.
